# In paper PMC5540273 (PLoS ONE, 2017):
# Assays:
# Details in all cases: concentration: 1 μM,replicates: in singlicate; n = 1
# DCAMKL2 = system: T1, DCAMKL2
# T1 construct: gene DCLK2
# DCAMKL3 = system: T2, DCAMKL3
# T2 construct: gene DCLK3
# DDR1 = system: DDR1
# DDR2 = system: DDR2
# DLK = system: T3, DLK
# T3 construct: gene MAP3K12
# DMPK2 = system: T4, DMPK2
# T4 construct: gene CDC42BPG
# DMPK = system: DMPK
# DRAK1 = system: T5, DRAK1
# T5 construct: gene STK17A
# DRAK2 = system: T6, DRAK2
# T6 construct: gene STK17B
# DYRK1A = system: DYRK1A
# DYRK1B = system: DYRK1B
# DYRK2 = system: DYRK2
# EGFR = system: EGFR
# EIF2AK1 = system: EIF2AK1
# EPHA1 = system: EPHA1
# EPHA2 = system: EPHA2
# EPHA3 = system: EPHA3
# EPHA4 = system: EPHA4
# EPHA5 = system: EPHA5
# EPHA6 = system: EPHA6
# 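Further: KINOMEscan kinase panel screen.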
SMILES,%Inh (DCAMKL2) [%],%Inh (DCAMKL3) [%],%Inh (DDR1) [%],%Inh (DDR2) [%],%Inh (DLK) [%],%Inh (DMPK2) [%],%Inh (DMPK) [%],%Inh (DRAK1) [%],%Inh (DRAK2) [%],%Inh (DYRK1A) [%],%Inh (DYRK1B) [%],%Inh (DYRK2) [%],%Inh (EGFR) [%],%Inh (EIF2AK1) [%],%Inh (EPHA1) [%],%Inh (EPHA2) [%],%Inh (EPHA3) [%],%Inh (EPHA4) [%],%Inh (EPHA5) [%],%Inh (EPHA6) [%]
Nc1nc(Nc2ccccc2)cc(-c2ccc3c(N)n[nH]c3c2)n1 [GSK2225749],0,61,0,26,3,0,0,99.5,97.2,48,19,88,16,0,0,32,0,0,0,0
Cc1ccc2c(-c3ccncc3)c(-c3ccc(F)cc3)nn2c1.Cl [GW461484],0,0,76,80,29,77,11,0,0,0,4,9,43,0,10,8,13,0,0,5
CC(C)N1C(=O)Cc2cc(Nc3ncc(C(F)(F)F)c(NCc4cccc(S(C)(=O)=O)c4)n3)ccc21,0,34,–,0,0,0,0,74,82,2,38,19,0,0,4,0,9,1,3,3
Cc1cc(C(=O)Nc2ccc(Oc3ccc4nc(NC(=O)C5CC5)cn4n3)cc2)nn1-c1ccccc1,2,20,–,100,12,0,0,0,0,0,0,0,0,0,45,29,0,48,6,46
O=C(NCCNc1ccnc(NCc2ccc(F)cc2)n1)c1cc2ccccc2s1 [GSK1379944],0,4,–,0,0,0,0,0,0,30,0,0,23,0,10,17,0,22,0,19
